# Reference: the supplement of paper PMC8728848
# This excerpt belongs to a sample that is enriched for the strongest signals.
# B1: Erv41-EDTA (Saccharomyces cerevisiae), Q04651 (protein)
# chain: MKFLVNVALVFMVVYISYIYAAAPEHHHHHHDYDIPTTENLYFQGAMGYIDQQYVVDSQVRDTVQINMDIYVNTKCDWLQINVRDQTMDRKLVLEELQLEEMPFFIPYDTKVNDINEIITPELDEILGEAIPAEFREKLDTRSFFDESDPNKAHLPEFNGCHVFGSIPVNRVSGELQITAKSLGYVASRKAPLEELKFNHVINEFSFGDFYPYIDNPLDNTAQFNQDEPLTTYVYYTSVVPTLFKKLGAEVDTNQYSVNDYRYLYKDVAAKGDKMPGIFFKYNFEPLSIVVSDVRL
# Key:
# Assay in all cases: glycan array binding signal (z-score within array); higher = stronger binding
# Details in all cases: glycan notation: IUPAC condensed, linker removed
# [1] = target: GlcNAc(b1-3)Gal(b1-4)GlcNAc(b1-3)Gal(b1-4)GlcNAc(b1-3)Gal(b1-4)GlcNAc(b1-2)Man(a1-3)[GlcNAc(b1-3)Gal(b1-4)GlcNAc(b1-3)Gal(b1-4)GlcNAc(b1-3)Gal(b1-4)GlcNAc(b1-2)Man(a1-6)]Man(b1-4)GlcNAc(b1-4)GlcNAc
# Summary of the method: (§1)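 Glycan array data came from 3228 arrays in the Consortium for Functional Glycomics database, and only arrays with an available protein sequence were kept. Glycan names were put into IUPAC-condensed notation, and columns mapping to the same glycan were averaged. The binding signal is a within-array Z-score, averaged across arrays of one protein sequence run at different concentrations or buffers and across linkers. A negative Z-score can be read as non-binding.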
# Kdn(a2-3)Gal(b1-3)GalNAc = target: Kdn(a2-3)Gal(b1-3)GalNAc
# Summary of the method: as §1
# [2] = target: Man(a1-2)Man(a1-2)Man(a1-3)Man
# Summary of the method: as §1
# [3] = target: Man(a1-3)[Man(a1-6)]Man(b1-4)GlcNAc(b1-4)[Fuc(a1-6)]GlcNAc
# Summary of the method: as §1
# [4] = target: Neu5Ac(a2-3)Gal(b1-3)[Neu5Ac(a2-6)]GalNAc
# Summary of the method: as §1
# [5] = target: Neu5Ac(a2-3)Gal(b1-3)]Neu5Ac(a2-3)Gal(b1-4)]GlcNAc
# Summary of the method: as §1
# [6] = target: Neu5Ac(a2-3)Gal(b1-4)GlcNAc(b1-2)Man(a1-3)[Neu5Ac(a2-3)Gal(b1-4)GlcNAc(b1-2)Man(a1-6)]Man(b1-4)GlcNAc(b1-4)[Fuc(a1-6)]GlcNAc
# Summary of the method: as §1
# [7] = target: Neu5Ac(a2-3)Gal(b1-4)GlcNAc(b1-2)[Neu5Ac(a2-3)Gal(b1-4)GlcNAc(b1-4)]Man(a1-3)[GlcNAc(b1-4)][Neu5Ac(a2-3)Gal(b1-4)GlcNAc(b1-2)[Neu5Ac(a2-3)Gal(b1-4)GlcNAc(b1-6)]Man(a1-6)]Man(b1-4)GlcNAc(b1-4)GlcNAc
# Summary of the method: as §1
# [8] = target: Neu5Ac(a2-3)Gal(b1-4)GlcNAc(b1-2)[Neu5Ac(a2-3)Gal(b1-4)GlcNAc(b1-4)]Man(a1-3)[GlcNAc(b1-4)][Neu5Ac(a2-3)Gal(b1-4)GlcNAc(b1-4)Man(a1-6)]Man(b1-4)GlcNAc(b1-4)GlcNAc
# Summary of the method: as §1
# [9] = target: Neu5Ac(a2-3)Gal(b1-4)GlcNAc(b1-6)GalNAc
# Summary of the method: as §1
# [10] = target: Neu5Ac(a2-3)Gal(b1-4)[Fuc(a1-3)]GlcNAc
# Summary of the method: as §1
# [11] = target: Neu5Ac(a2-3)Gal(b1-4)[Fuc(a1-3)]GlcNAc(b1-3)GalNAc
# Summary of the method: as §1
# [12] = target: Neu5Ac(a2-3)Gal6S(b1-4)GlcNAc
# Summary of the method: as §1
# [13] = target: Neu5Ac(a2-6)Gal(b1-4)GlcNAc(b1-2)Man(a1-3)Man(b1-4)GlcNAc(b1-4)GlcNAc
# Summary of the method: as §1
# [14] = target: Neu5Ac(a2-6)Gal(b1-4)GlcNAc(b1-3)Gal(b1-4)GlcNAc(b1-3)Gal(b1-4)GlcNAc(b1-2)Man(a1-3)[Neu5Ac(a2-6)Gal(b1-4)GlcNAc(b1-3)Gal(b1-4)GlcNAc(b1-3)Gal(b1-4)GlcNAc(b1-2)Man(a1-6)]GalNAc
# Summary of the method: as §1
# [15] = target: Neu5Ac(a2-6)Gal(b1-4)GlcNAc(b1-6)[Gal(b1-3)]GalNAc
# Summary of the method: as §1
# [16] = target: Neu5Ac(a2-6)Gal(b1-4)GlcNAc6S
# Summary of the method: as §1
# [17] = target: Neu5Ac(a2-6)GlcNAc(b1-4)GlcNAc
# Summary of the method: as §1
# [18] = target: Neu5Ac(a2-8)Neu5Ac(a2-3)Gal(b1-3)GalNAc(b1-4)[Neu5Ac(a2-3)]Gal(b1-4)Glc
# Summary of the method: as §1
# [19] = target: Neu5Ac(a2-8)Neu5Ac(a2-3)[Gal(b1-3)GalNAc(b1-4)]Gal(b1-4)Glc
# Summary of the method: as §1
# [20] = target: Neu5Gc(a2-8)Neu5Gc(a2-3)Gal(b1-4)GlcNAc
# Summary of the method: as §1
# [21] = target: Neu5Gc(a2-8)Neu5Gc(a2-6)Gal(b1-4)GlcNAc
# Summary of the method: as §1
binder,measurement,setting,value
B1,glycan array binding signal (z-score),[1],0.272
same,glycan array binding signal (z-score),Kdn(a2-3)Gal(b1-3)GalNAc,0.349
same,glycan array binding signal (z-score),[2],-0.638
same,glycan array binding signal (z-score),[3],-0.081
same,glycan array binding signal (z-score),[4],-0.609
same,glycan array binding signal (z-score),[5],-0.585
same,glycan array binding signal (z-score),[6],2.09
same,glycan array binding signal (z-score),[7],1.18
same,glycan array binding signal (z-score),[8],-0.72
same,glycan array binding signal (z-score),[9],-0.767
same,glycan array binding signal (z-score),[10],0.162
same,glycan array binding signal (z-score),[11],1.5
same,glycan array binding signal (z-score),[12],0.025
same,glycan array binding signal (z-score),[13],1.97
same,glycan array binding signal (z-score),[14],2.65
same,glycan array binding signal (z-score),[15],0.134
same,glycan array binding signal (z-score),[16],-0.865
same,glycan array binding signal (z-score),[17],0.004
same,glycan array binding signal (z-score),[18],-0.348
same,glycan array binding signal (z-score),[19],1.35
same,glycan array binding signal (z-score),[20],0.393
same,glycan array binding signal (z-score),[21],1.14
